The results in this text go back to ChEMBL document CHEMBL5724796, “Tm Shift (DSF) assay results for EUbOPEN Chemogenomics Library” (2024).

What all share (conditions): Compound concentration 20.0 uM
Experiment [1] addresses Tyrosine-protein kinase ABL1 (Homo sapiens) (UniProt P00519).
In experiment [2] the target is Bromodomain-containing protein 4 (Homo sapiens) (UniProt O60885).
For experiment [3], the target named is Cyclin-dependent kinase 2 (Homo sapiens) (UniProt P24941).
For experiment [4], the target named is Casein kinase I isoform delta (Homo sapiens) (UniProt P48730).
Casein kinase I isoform delta (Homo sapiens), sequence (P48730 whole entry, looked up, canonical isoform): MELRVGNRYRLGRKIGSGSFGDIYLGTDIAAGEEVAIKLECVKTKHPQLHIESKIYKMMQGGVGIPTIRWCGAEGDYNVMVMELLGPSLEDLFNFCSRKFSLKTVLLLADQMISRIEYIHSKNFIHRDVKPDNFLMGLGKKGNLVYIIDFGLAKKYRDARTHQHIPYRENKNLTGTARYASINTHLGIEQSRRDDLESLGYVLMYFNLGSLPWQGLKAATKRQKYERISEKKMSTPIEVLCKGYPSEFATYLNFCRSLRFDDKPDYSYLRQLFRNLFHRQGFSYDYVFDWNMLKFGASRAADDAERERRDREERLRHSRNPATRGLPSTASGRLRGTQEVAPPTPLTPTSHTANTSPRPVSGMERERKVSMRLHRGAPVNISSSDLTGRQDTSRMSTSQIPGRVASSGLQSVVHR
The target of experiment [5] is Glycogen synthase kinase-3 beta (Homo sapiens) (UniProt P49841).
Glycogen synthase kinase-3 beta (Homo sapiens), sequence (P49841 whole entry, looked up): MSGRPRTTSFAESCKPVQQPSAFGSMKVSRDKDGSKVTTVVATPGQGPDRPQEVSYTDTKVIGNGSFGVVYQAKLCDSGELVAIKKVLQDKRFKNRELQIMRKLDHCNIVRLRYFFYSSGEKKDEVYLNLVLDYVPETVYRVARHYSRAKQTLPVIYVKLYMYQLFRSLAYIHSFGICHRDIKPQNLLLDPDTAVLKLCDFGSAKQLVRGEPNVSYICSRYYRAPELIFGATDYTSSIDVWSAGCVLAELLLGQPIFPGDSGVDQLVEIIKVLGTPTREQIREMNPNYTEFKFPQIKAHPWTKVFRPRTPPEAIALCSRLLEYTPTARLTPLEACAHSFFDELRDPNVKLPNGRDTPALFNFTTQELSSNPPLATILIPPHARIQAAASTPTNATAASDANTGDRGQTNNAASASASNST
Experiment [6] deals with Mitogen-activated protein kinase 1 (Homo sapiens) (UniProt P28482).
Mitogen-activated protein kinase 1 (Homo sapiens), sequence (P28482 whole entry): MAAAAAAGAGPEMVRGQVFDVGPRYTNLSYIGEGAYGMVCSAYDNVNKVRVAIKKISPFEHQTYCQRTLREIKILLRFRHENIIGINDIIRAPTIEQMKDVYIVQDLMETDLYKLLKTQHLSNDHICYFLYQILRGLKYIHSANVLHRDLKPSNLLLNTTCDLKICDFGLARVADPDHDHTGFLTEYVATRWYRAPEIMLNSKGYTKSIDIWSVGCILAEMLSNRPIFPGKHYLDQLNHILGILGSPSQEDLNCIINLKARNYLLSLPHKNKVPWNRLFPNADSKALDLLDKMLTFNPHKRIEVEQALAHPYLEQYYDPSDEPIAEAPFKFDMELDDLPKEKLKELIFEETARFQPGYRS
Experiment [7] has as its target T1, Aurora kinase A (Homo sapiens) (UniProt O14965).
T1 sequence (whole entry): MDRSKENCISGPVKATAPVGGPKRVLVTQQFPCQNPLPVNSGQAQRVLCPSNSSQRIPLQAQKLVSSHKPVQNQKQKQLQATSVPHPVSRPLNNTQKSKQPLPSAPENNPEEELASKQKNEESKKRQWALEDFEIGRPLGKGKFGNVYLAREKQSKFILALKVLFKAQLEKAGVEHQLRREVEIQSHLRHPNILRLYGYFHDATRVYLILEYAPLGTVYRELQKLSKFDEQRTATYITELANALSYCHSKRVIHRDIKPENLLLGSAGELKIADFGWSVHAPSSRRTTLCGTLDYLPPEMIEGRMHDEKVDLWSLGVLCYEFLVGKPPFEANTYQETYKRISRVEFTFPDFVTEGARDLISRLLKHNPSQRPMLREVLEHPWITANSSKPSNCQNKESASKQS

Experiment [8] deals with T2, Transcription intermediary factor 1-alpha (Homo sapiens) (UniProt O15164).
T2 sequence (whole entry): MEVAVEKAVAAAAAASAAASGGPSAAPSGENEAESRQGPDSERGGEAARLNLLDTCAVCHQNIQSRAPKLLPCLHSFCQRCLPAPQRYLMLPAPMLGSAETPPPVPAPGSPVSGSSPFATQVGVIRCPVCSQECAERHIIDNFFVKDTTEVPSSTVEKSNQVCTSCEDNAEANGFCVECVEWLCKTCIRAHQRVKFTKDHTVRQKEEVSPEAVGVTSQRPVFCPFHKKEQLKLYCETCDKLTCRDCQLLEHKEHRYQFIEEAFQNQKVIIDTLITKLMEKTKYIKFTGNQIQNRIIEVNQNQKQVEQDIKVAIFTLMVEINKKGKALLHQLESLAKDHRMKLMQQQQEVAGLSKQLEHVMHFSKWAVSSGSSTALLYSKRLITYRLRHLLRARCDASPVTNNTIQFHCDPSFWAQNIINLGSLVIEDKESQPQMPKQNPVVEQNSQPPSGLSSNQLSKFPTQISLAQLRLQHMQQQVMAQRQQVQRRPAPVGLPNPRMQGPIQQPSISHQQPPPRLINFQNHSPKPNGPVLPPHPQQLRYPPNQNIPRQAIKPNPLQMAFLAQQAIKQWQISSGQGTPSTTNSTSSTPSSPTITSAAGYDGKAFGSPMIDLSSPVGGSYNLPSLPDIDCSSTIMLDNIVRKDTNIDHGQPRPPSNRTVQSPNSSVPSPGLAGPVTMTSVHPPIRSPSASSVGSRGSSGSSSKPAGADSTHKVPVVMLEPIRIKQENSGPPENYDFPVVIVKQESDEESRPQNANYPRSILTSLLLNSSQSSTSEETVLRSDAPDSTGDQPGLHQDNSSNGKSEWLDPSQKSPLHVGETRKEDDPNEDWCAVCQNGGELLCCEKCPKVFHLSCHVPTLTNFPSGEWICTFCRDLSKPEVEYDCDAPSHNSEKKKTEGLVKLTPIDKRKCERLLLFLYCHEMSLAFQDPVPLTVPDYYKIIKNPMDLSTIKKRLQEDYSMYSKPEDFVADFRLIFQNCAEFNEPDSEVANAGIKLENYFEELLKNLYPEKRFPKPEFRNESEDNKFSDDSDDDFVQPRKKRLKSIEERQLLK

Tyrosine-protein kinase ABL1 (Homo sapiens), sequence (P00519 whole entry): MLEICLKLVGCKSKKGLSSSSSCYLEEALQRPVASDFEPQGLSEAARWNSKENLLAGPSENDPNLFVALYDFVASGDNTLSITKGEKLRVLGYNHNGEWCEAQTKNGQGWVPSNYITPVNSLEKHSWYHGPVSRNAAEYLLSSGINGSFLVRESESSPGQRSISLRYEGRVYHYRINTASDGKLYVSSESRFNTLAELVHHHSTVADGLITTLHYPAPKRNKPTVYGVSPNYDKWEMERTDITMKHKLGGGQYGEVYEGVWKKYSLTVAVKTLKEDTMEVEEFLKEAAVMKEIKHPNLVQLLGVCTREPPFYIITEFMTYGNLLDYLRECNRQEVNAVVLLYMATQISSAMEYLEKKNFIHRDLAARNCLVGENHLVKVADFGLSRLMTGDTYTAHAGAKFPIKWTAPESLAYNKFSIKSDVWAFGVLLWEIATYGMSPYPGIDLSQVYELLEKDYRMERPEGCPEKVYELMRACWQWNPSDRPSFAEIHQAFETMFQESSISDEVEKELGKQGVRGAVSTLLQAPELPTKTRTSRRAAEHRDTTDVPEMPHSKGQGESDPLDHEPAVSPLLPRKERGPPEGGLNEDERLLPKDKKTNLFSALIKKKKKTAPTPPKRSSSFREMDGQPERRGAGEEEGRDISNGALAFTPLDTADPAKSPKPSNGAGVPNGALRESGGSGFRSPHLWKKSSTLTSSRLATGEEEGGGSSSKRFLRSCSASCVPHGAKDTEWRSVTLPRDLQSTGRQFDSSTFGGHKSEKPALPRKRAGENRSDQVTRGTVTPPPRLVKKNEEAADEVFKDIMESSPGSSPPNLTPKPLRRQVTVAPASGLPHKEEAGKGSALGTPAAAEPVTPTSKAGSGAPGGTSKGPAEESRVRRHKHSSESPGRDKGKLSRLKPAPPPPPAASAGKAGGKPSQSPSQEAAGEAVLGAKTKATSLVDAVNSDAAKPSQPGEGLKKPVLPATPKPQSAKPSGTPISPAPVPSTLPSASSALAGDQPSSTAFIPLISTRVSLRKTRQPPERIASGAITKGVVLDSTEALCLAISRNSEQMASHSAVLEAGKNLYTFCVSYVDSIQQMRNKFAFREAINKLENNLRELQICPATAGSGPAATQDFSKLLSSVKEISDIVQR

Take `O=c1[nH]c(Oc2cnn(Cc3ccccc3)c2)nc2cnccc12`: the shift in melting temperature (ΔTm) (in general, the shift of the melting midpoint relative to a reference) in experiment [1] was 0.64 °C; in experiment [2] it was -2.42 °C; in experiment [3], 0.14 °C; in experiment [4] it was -0.09 °C; in experiment [5] it was 0.35 °C; in experiment [6], 0.33 °C. The figures for the ΔTm in experiment [7] and in experiment [8] were -1.07 °C and 0.34 °C, respectively.

For `Cc1nccn1CC1CCc2c(c3ccccc3n2C)C1=O` (stereo not drawn), the ΔTm in experiment [1] is 0.4 °C; in experiment [2], -1.31 °C; in experiment [3], -0.09 °C; in experiment [4] it was -0.21 °C; in experiment [5], -0.4 °C; in experiment [6] it was 0.1 °C. For the same molecule, the results for the ΔTm in experiment [7] and in experiment [8] were -1.95 °C and 0.35 °C, respectively.

As to `O=C(NCc1ccc(F)cc1)C1CCN(S(=O)(=O)c2cc(Cl)cc(Cl)c2)CC1`, the ΔTm was 0.19 °C in experiment [1]; 1.03 °C in experiment [2]; 0.65 °C in experiment [3]; -0.2 °C in experiment [4]; -0.78 °C in experiment [5]; 1.32 °C in experiment [6]. Besides, the ΔTm in experiment [7] is -1.86 °C; in experiment [8], 0.75 °C.

As to `O=[N+]([O-])c1ccc(CSc2ncnc3c2ncn3[C@@H]2O[C@H](CO)[C@@H](O)[C@H]2O)cc1`, the ΔTm in experiment [1] is -0.08 °C; in experiment [2], -1.24 °C; in experiment [3], -0.1 °C; in experiment [4], -0.39 °C; in experiment [5], -0.67 °C; in experiment [6] it was 0.1 °C. In addition, the ΔTm in experiment [7] is -1.6 °C; in experiment [8], -0.18 °C.

With `Cc1cc(C(=O)CN2CCCCC2)c(C)n1-c1ccc(Cl)cc1`, the ΔTm was -0.03 °C in experiment [1]; -2.43 °C in experiment [2]; 0.02 °C in experiment [3]; -0.16 °C in experiment [4]; -0.07 °C in experiment [5]; 0.08 °C in experiment [6]. Moreover, the ΔTm is -1.42 °C in experiment [7] and -0.41 °C in experiment [8].

Turning to `CN1CC[C@@H](Oc2ccc(F)c(-c3nc4c(o3)C(=O)c3ccccc3C4=O)c2Cl)C1`, the ΔTm was 0.09 °C in experiment [1]; 0.99 °C in experiment [2]; 0.38 °C in experiment [3]; -0.29 °C in experiment [4]; -0.09 °C in experiment [5]; 0.24 °C in experiment [6]. The ΔTm in experiment [7] was -1.95 °C; in experiment [8] it was -0.66 °C.

In the case of `C[C@H](N)C(=O)N1C[C@H](CCCB(O)O)[C@](N)(C(=O)O)C1`, the ΔTm in experiment [1] was 0.03 °C; in experiment [2] it was -2.12 °C; in experiment [3], -0.11 °C; in experiment [4] it was -0.32 °C; in experiment [5] it was -0.3 °C; in experiment [6], 0.12 °C. Also, the ΔTm in experiment [7] was -2.46 °C; in experiment [8], -0.11 °C.

As for `O=C(Oc1cccc(F)c1OC(=O)c1cccc(O)c1)c1cccc(O)c1`, the ΔTm was 0.98 °C in experiment [1]; -0.67 °C in experiment [2]; 0.91 °C in experiment [3]; 0.57 °C in experiment [4]; -0.64 °C in experiment [5]; 0.41 °C in experiment [6]. Moreover, the results for the ΔTm in experiment [7] and in experiment [8] were -0.91 °C and 1.67 °C, respectively.

`CC(=O)N1CCC(c2ccc(C(=O)NC(=N)N)cc2C(F)(F)F)CC1`: the ΔTm in experiment [1] is 0.12 °C; in experiment [2], 0.39 °C; in experiment [3], 0.7 °C; in experiment [4], -0.02 °C; in experiment [5], -0.96 °C; in experiment [6] it was 0.47 °C. Further, the results for the shift in melting temperature (ΔTm) in experiment [7] and in experiment [8] were -0.69 °C and 1.39 °C, respectively.

In the case of `CN1C[C@@H]2[C@H](C1)[C@H]2CN(Cc1ccc(F)c(Cl)c1)C(=O)c1cn(C)cn1`, the ΔTm in experiment [1] is 0.53 °C; in experiment [2] it was -2.2 °C; in experiment [3], 0.3 °C; in experiment [4] it was -0.21 °C; in experiment [5], 0.04 °C; in experiment [6] it was 0.19 °C. Further, the ΔTm in experiment [7] was -1.34 °C; in experiment [8], -1.48 °C.

Take `Cc1ncsc1-c1ccc(CNC(=O)[C@@H]2C[C@@H](O)CN2C(=O)[C@@H](NC(=O)COCC(C)(COCCOCCOCCNC(=O)C[C@@H]2N=C(c3ccc(Cl)cc3)c3c(sc(C)c3C)-n3c(C)nnc32)COCCOCCOCCNC(=O)C[C@@H]2N=C(c3ccc(Cl)cc3)c3c(sc(C)c3C)-n3c(C)nnc32)C(C)(C)C)cc1`: the ΔTm in experiment [1] is -0.19 °C; in experiment [2], 0 °C; in experiment [3] it was -4.95 °C; in experiment [4] it was -6.12 °C; in experiment [5] it was -4.05 °C; in experiment [6] it was -12 °C. In addition, the values for the ΔTm in experiment [7] and in experiment [8] were -4.07 °C and -6.48 °C, respectively.
